Reference: PubChem BioAssay AID1159580 (chemical genetic matrix, 2015)
The campaign covered roughly 5,500 compounds. About 2,000 (36%) were called active. About 18% were inconclusive and are not listed. No stated cut-off is given here; in the data, active means normalized growth mostly below about 0.91 (no sharp cut-off); inconclusive means no clear call, values can overlap the other calls; inactive means mostly above about 0.92. Some of the results follow.

Experiment: chemical genetic growth profiling, strain panel (AID 1159580);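 further: tested at 20 µM; growth read once vehicle control cultures reached saturation at 30 °C; 1 = growth at the plate median or of vehicle wells; lower values mean less growth of the strain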
Conditions: S. cerevisiae deletion strains, growth OD
[1] = locus YAL013W, strain DEP1, hits give low values
[2] = locus YAL040C, strain CLN3, hits give low values
[3] = locus YCL061C, strain MRC1 (second series), hits give low values
[4] = locus YDR150W, strain NUM1, hits give low values
[5] = locus YDR363W, strain ESC2, hits give low values
[6] = locus YER002W, strain NOP16, hits give low values
[7] = locus YGR078C, strain PAC10, hits give low values
[8] = locus YMR307W, strain GAS1, hits give low values
[9] = locus YNL175C, strain NOP13, hits give low values
[10] = locus YNL197C, strain WHI3, hits give low values
[11] = locus YNL224C, strain SQS1, hits give low values
[12] = locus YNL322C, strain KRE1, hits give low values
[13] = locus YOR083W, strain WHI5 (second series), hits give low values
[14] = locus YPL055C, strain LGE1, hits give low values
[15] = locus YPL241C, strain CIN2, hits give low values
[16] = locus YJR075W, strain HOC1, hits give low values
[17] = locus YMR263W, strain SAP30, hits give low values

Measured: normalized growth

OC[C@H]1O[C@@H](n2cnc3c(N[C@H]4CC5CCC4C5)ncnc32)[C@H](O)[C@@H]1O (stereo partly drawn)
inactive: [1] 1 | [2] 1.02 | [3] 1.01 | [4] 1.01 | [5] 1 | [6] 1.02 | [7] 1.03 | locus YGR229C, strain SMI1, hits give low values 0.938 | [8] 0.999 | locus YNL128W, strain TEP1, hits give low values 0.992 | [9] 1.01 | [10] 0.994 | [11] 0.974 | [12] 1.01 | [13] 1.04 | [14] 1.03 | [15] 1.01

CCCn1c(=O)c2[nH]c(C3CCCC3)nc2n(CCCOC(=O)c2ccc(S(=O)(=O)F)cc2)c1=O
inactive: [1] 0.992 | [2] 0.987 | [3] 1.01 | [5] 0.998 | [6] 1 | [7] 1.02 | [16] 0.994 | [17] 0.999 | [9] 1.01 | [10] 1 | [11] 1.01 | [13] 0.995 | [14] 1.01

CCOC(=O)C1C(c2cccnc2)C(C(=O)OCC)C(O)(C(F)(F)F)NC1(O)C(F)(F)F (stereo not drawn)
inactive: [1] 1 | locus YBR229C, strain ROT2, hits give low values 1 | locus YCL061C, strain MRC1, hits give low values 1.02 | locus YDL101C, strain DUN1, hits give low values 1 | [4] 0.985 | locus YEL061C, strain CIN8, hits give low values 0.985 | [7] 1.01 | locus YHR030C, strain SLT2, hits give low values 1.01 | locus YHR087W, strain rtc3, hits give low values 1.01 | locus YJR043C, strain POL32, hits give low values 0.996 | [16] 1.03 | locus YKL190W, strain CNB1, hits give low values 1.01 | locus YLR039C, strain RIC1, hits give low values 1.05 | locus YLR058C, strain SHM2 (second series), hits give low values 1.01 | locus YLR085C, strain ARP6, hits give low values 1.01 | locus YLR262C, strain YPT6, hits give low values 1.02 | locus YML094W, strain GIM5, hits give low values 0.965 | locus YMR219W, strain ESC1, hits give low values 1.01 | [17] 1.04 | [8] 0.995 | locus YNL153C, strain GIM3, hits give low values 1.01 | locus YNL298W, strain CLA4 (second series), hits give low values 1 | [12] 0.994 | locus YNR030W, strain Alg12, hits give low values 1 | locus YOL006C, strain TOP1, hits give low values 0.963 | [14] 1 | [15] 1.02 | locus YPR135W, strain CTF4, hits give low values 0.982
